The list is not random: actives were taken first. Their share in the collection is about 0.86%.
CDC25B-CDK2 inh: primary biochemical HTRF screen for blockers of M-phase inducer phosphatase 2 binding to CDK2/cyclin A; HTRF CDC25B-CDK2/CyclinA binding, anti-His/anti-Flag; hits give high values; P30305+P24941; z-score (no concentration beside the values); 94,000 tested, 0.72% active; in the data active = z-score above about 3.2
HIV TAR-Tat: TAR RNA-Tat peptide displacers, HIV-1, primary screen, biochemical, FRET, FAM/TAMRA-labeled Tat. 100,000 tested, 0.6% active. HIV-1 TAR RNA, Tat peptide displacement FRET; hits give high values. z-score (concentration not given with the values). AID 1259389, 2018; active = z-score of 3 or more in at least 2 runs
A number is an active result; i = inactive; nt = not tested or not shown.

SMILES	CDC25B-CDK2 inh	HIV TAR-Tat
O=c1c(-c2ccccc2)c(C(F)(F)F)oc2c(CN3CCCC3)c(O)ccc12	15	i
CC(=O)N1c2ccc(S(=O)(=O)N(C)CC(=O)NCc3cccs3)cc2CC1C (centres undefined)	nt	i
CC(C)CCNC(=O)c1ccc2c(=O)[nH]c3c(C(=O)NC4CCCC4)sc(=S)n3c2c1	nt	7.99
N#CC1=C2SCN(Cc3ccco3)CN2C(=O)CC1c1cccc(OCc2ccccc2)c1 (centres undefined)	3.4	i
Cn1c(C(=O)N2CCN(C(=O)c3ccco3)CC2)cc2c(=O)n(C)c3ccccc3c21	i	i
CCOC(=O)N1CCc2c(sc3c2C(=O)NC(c2ccc(OC)cc2)N3)C1 (centres undefined)	16	i
Nc1ncnc2oc(-c3ccccc3)cc12	i	nt
O=C(Nc1ccc(Br)cc1)c1cccc(-n2cnnc2)n1	nt	i
CN(C)c1ccc(NC(=O)C2Cc3ccccc3C(=O)O2)cc1 (centres undefined)	i	nt
Cc1ccc(N=C2NC(=O)/C(=C/c3ccc(O)c(Br)c3)S2)cc1Cl	8.77	nt
CC(=O)Nc1ccc(NC(=O)c2nccnc2C(=O)O)cn1	11	nt
CC(=O)NCCNC(=O)c1ccc(NC2=NC3CS(=O)(=O)CC3S2)cc1 (centres undefined)	nt	11.2
O=C(Nc1sc2c(c1C(=O)NCc1ccco1)CCCC2)c1csnn1	i	i
COc1ccc(C2CC(=O)Nc3c(-c4ccc(Cl)cc4)csc32)c(OC)c1 (centres undefined)	nt	i
O=c1c(NC2CCCCC2)c(-c2ccccc2)c1=O	nt	i
Cc1oc2c(cc(O)c3ccccc32)c1C(=O)O	8.56	i
C=CCNC(=S)Nc1ccc2nc3c4ccccc4c4ccccc4c3nc2c1	4.68	nt
CSc1ccc(NC(=O)NCCCN2CCc3ccccc3C2)cc1	i	i
OCCCNC(=S)Nc1ccc2nc(-c3ccccc3)c(-c3ccccc3)nc2c1	5.86	nt
Cn1c(C(=O)NCc2ccccc2Br)cc2oc3ccccc3c21	10	i
CCCCN(C)CCNS(=O)(=O)c1cc(Br)cc2c1N(C(C)=O)CC2	7.38	nt
Fc1ccc(N2CCN(c3c4c(nc5nncn35)CCC4)CC2)cc1	i	i
O=C1c2ccccc2C(=O)C1(c1ccccc1)N1CCc2ccccc2C1	i	i
O=C(NCC1CCCO1)c1cc2c(s1)-c1ccccc1SC2 (centres undefined)	i	nt
Cc1ccc(S(=O)(=O)c2c[nH]c3ccccc3c2=O)cc1C	i	i
SMILES	CDC25B-CDK2 inh	HIV TAR-Tat
CCN(CC)c1ccc(Nc2nc(-c3sc(NC(C)=O)nc3C)cs2)cc1	i	i
COc1ccc(Br)cc1C1CC(=O)N2CN(c3ccccc3F)CSC2=C1C#N (centres undefined)	i	i
Cc1cc2c(cc3n2CC(C)(C(=O)NC2CCCCC2)N(C2CCCCC2)C3=O)o1 (centres undefined)	nt	i
COC(=O)CCc1c(C)[nH]n(-c2nc(-c3ccc(C)cc3)cs2)c1=O	i	i
CCn1c2ccccc2c2cc(CN3CCN(Cc4ccc(SC)cc4)CC3)ccc21	10.7	nt
Oc1ccc(-c2csc(Nc3ncccn3)n2)cc1O	i	nt
CCN1C(=O)c2cccc3c(NC(=O)c4ccc(Cl)s4)ccc1c23	16.1	nt
COc1ccc2c(c1)c(=O)oc1cc3oc4c(c3cc12)CCCC4	i	3.69
COc1ccc(Cl)cc1Nc1nc(-c2c(C)nc3ccccn23)cs1	i	8.3
S=C(Nc1ccc2nc3c4ccccc4c4ccccc4c3nc2c1)N1CCOCC1	i	nt
COc1cc2c(cc1OC)C1=C(C#N)CN(CCc3ccccc3)CN1CC2	i	i
CCOc1ccc(C2c3c(-c4ccccc4O)n[nH]c3C(=O)N2CC2CCCO2)cc1OC (centres undefined)	i	i
COc1ccccc1N1CSC2=C(C#N)C(c3ccc(Br)cc3)CC(=O)N2C1 (centres undefined)	i	i
N#CC1=C2SCN(C3CCCCC3)CN2C(=O)CC1c1ccccc1Cl (centres undefined)	i	i
CC1CCCCC1NC(=O)C1(C)Cn2c(cc3occc32)C(=O)N1C1CCCCC1 (centres undefined)	nt	i
CC(C)CC1N=C2c3ccccc3N=C(SCC(=O)Nc3ccccc3)N2C1=O (centres undefined)	nt	i
CC(C)(C)c1nc2scc(-c3ccccc3)c2c(=O)o1	5.9	i
CCOCCCNc1nc2c(S(=O)(=O)c3ccccc3)nnn2c2ccccc12	i	11
O=C(/C=C/c1cccnc1)c1ccc[cH-]1.[Fe+2].c1cc[cH-]c1	15	nt
CN(n1cnc2ccccc2c1=O)S(=O)(=O)c1ccc(Cl)cc1	i	nt
O=C(O)c1cc(=O)c2ccccc2[nH]1	i	i
O=c1nc(N2CCOCC2)nc(Nc2ccccc2)[nH]1	i	i
CC(C)Nc1cc(N2CCN(CCO)CC2)c2noc3c2c1C(=O)c1ccccc1-3	i	9.49
O=C(Nc1ccc(O)cc1)c1cccc(-n2cnnc2)n1	nt	12.4
Cc1ccc(N2C=NNC(=O)C2)cc1C	i	nt
SMILES	CDC25B-CDK2 inh	HIV TAR-Tat
NNC(=O)c1csc(-c2ccccc2)n1	i	nt
CCOC(=O)N1CCc2c(sc3c2C(=O)NC(c2ccc(O)c(OC)c2)N3)C1 (centres undefined)	i	i
CC(NC(=O)Nc1ccc(Br)cc1F)c1c(-n2cccc2)sc2c1CCCC2 (centres undefined)	i	i
Cc1ccc(-c2csc(Nc3ccccn3)n2)cc1	i	i
COc1ccc(CNCc2ccc(OCC(O)c3ccc4c(c3)n(C)c(=O)n4C)cc2)cc1 (centres undefined)	i	i
O=C(O)CCCC(=O)Nc1cccc2cccnc12	i	i
COc1ccc(-c2noc(NCCc3c[nH]c4ccccc34)n2)cc1OC	nt	i
COc1cccc(C2CC(=O)N3CN(CCCc4ccccc4)CSC3=C2C#N)c1 (centres undefined)	5	i
CCOC(=O)c1cnc2ccc(Br)cc2c1NCc1ccco1	i	i
COC(=O)c1sccc1NC(=O)NCCc1csc(C)c1C	nt	i
COc1ccc(Cl)cc1NC(=O)CS(=O)(=O)c1ccc2c(c1)S(=O)(=O)N=CN2	nt	i
O=C(Cc1ccccc1)Nc1nn2c(-c3ccccc3)nnc2s1	i	i
CCOC(=O)CCc1c(C)c2c(C)nn(-c3cccc(F)c3)c2[nH]c1=O	i	i
O=C(O)c1cc2ncc(Br)cn2n1	nt	17.9
CC(C)Cn1cc(NC(=O)NC2CCCCC2)c2ccccc2c1=O	nt	i
c1ccc(-c2ccc(C3Nc4cccc5cccc(c45)N3)cc2)cc1	i	i

Source: PubChem BioAssay
